For some of these results: Entries with a potency or affinity are not part of this list.

Common to all, as to set-up: scale not given: direction of the effect not stated beside the values
Assay [1] deals with Protein translocase subunit SecA (Escherichia coli (strain K12)) (UniProt P10408). Nature of the assay: Assay to Identify E. coli SecA ATPase Inhibitors. Type of assay: functional. The note with it: 30 µM.
Assay [2] deals with T1, Ubiquitin-activating enzyme e1, putative (Leishmania donovani (strain BPK282A1)) (UniProt E9BSI1).
T1 sequence (whole entry): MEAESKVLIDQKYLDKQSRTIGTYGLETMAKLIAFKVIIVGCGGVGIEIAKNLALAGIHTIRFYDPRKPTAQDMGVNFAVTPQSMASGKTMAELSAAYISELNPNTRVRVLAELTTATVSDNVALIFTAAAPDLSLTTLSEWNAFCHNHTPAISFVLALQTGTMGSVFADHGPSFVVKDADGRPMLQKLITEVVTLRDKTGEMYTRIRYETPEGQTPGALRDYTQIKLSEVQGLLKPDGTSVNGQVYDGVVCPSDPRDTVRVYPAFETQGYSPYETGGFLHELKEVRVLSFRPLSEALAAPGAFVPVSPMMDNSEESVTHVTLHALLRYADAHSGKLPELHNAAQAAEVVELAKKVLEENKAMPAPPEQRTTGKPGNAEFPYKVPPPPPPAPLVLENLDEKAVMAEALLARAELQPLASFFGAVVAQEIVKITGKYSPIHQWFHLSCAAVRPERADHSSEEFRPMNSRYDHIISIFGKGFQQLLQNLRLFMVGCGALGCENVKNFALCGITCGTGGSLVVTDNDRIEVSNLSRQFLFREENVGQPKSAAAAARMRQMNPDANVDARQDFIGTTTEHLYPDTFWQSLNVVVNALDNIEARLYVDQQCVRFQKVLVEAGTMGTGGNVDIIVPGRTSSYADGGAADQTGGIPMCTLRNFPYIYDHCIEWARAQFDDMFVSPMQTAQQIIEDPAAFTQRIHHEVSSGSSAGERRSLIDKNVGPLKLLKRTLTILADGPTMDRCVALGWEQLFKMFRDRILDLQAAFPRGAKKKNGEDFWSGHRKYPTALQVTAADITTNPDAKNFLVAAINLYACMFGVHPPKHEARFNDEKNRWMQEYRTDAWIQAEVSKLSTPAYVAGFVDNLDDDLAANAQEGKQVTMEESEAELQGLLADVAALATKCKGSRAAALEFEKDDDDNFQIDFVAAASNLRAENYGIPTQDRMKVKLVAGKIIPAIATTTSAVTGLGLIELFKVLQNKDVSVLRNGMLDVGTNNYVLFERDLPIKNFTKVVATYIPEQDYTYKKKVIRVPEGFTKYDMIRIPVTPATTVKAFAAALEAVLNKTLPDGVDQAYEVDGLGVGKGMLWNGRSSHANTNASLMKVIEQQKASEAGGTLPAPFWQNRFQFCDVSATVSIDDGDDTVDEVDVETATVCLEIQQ
Nature of the assay: Leishmania donovani Ubiquitin Activating Enzyme (LdE1). It is filed as functional. The note with it: 30 µM.

In assay [3] the target is AMP-activated protein kinase, AMPK (Homo sapiens) (UniProt P54646+O43741+P54619+Q9UGJ0+Q9Y478+Q13131+Q9UGI9). Nature of the assay: AMP-dependent Kinase enzyme assay. An in vitro enzyme assay that detects ADP turnover that is directly proportional to AMPK activity. This uses naive AMPK that is activated during the assay with MK-8722. Type of assay: functional. The note with it: 30 µM.

Assay [4] deals with Sialic acid-binding Ig-like lectin 9 (Homo sapiens) (UniProt Q9Y336). Nature of the assay: Hs-Siglec9 ALPHAscreen SOP 20170721. The note with it: 10 µM.
Assay [5] deals with Trypanosoma cruzi. Nature of the assay: Trypanosoma cruzi phosphomannomutase and mannose-1-phosphate guanylyltransferase assay. Type of assay: functional. The note with it: 10 µM.
Assay [6] deals with T2, Arginase-2, mitochondrial (Homo sapiens) (UniProt P78540).
T2 sequence (whole entry): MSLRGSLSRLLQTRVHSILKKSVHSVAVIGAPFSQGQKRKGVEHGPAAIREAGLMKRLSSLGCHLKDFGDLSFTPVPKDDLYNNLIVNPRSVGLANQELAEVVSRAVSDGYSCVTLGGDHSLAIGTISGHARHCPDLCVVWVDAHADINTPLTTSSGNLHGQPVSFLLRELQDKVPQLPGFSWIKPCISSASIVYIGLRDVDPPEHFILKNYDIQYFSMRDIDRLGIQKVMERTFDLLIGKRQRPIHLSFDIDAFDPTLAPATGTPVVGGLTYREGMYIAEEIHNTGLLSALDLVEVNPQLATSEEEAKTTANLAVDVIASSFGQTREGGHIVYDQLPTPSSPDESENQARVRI
Nature of the assay: in vitro enzyme assay to detect the production of urea directly proportional to the activity of Arginase II. Also: in the data most compounds retested in dose-response had high values. It is filed as functional. The note with it: 33.3 µM.

Assay [7] addresses T3, Proteasome subunit beta (Trypanosoma cruzi) (UniProt O96673).
T3 sequence (whole entry): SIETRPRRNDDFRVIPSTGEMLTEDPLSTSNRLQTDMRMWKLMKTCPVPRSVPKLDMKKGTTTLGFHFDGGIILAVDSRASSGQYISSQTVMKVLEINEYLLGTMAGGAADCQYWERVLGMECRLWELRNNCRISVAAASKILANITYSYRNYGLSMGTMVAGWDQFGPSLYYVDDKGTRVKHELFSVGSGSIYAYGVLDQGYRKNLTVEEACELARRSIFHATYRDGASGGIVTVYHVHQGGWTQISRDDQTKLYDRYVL
Nature of the assay: Trypanosoma cruzi proteasome chymotrypsin-like activity (TcProtChymo) assay. Also: in the data most compounds retested in dose-response had high values. Type of assay: functional. Particulars: 9.37 µM.

For assay [8], the species on record is Homo sapiens. Nature of the assay: To identify inhibition of the IFN signalling (Jak-Stat) pathway via expression of an eGFP reporter gene under the control of an IFN-stimulated response element (ISRE) containing MxA promoter. Type of assay: functional. Particulars: 30 µM.
The target in assay [9] is T4, Tyrosyl-tRNA synthetase, putative (Trypanosoma cruzi (strain CL Brener)) (UniProt Q4DSP6).
T4 sequence (whole entry): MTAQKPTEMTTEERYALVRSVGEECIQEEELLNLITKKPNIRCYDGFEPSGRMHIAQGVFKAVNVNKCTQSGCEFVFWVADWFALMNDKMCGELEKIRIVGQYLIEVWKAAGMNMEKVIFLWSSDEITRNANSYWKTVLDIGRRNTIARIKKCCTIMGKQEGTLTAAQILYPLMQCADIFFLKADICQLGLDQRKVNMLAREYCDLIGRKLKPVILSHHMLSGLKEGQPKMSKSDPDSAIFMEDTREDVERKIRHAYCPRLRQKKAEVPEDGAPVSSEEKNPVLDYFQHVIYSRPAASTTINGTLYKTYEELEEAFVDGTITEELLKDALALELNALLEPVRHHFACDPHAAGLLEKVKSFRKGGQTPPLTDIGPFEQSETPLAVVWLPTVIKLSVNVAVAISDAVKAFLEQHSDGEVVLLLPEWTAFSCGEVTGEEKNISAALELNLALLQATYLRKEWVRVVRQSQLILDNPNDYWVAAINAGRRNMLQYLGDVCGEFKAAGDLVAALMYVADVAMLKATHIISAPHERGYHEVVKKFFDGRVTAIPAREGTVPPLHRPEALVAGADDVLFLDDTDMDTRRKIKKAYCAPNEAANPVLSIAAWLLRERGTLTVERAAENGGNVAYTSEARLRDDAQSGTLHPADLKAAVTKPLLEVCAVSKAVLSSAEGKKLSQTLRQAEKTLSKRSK
Nature of the assay: Trypanosoma cruzi tyrosyl tRNA synthetase (TcYRS) _High Tyrosine SOP. Also: in the data most compounds retested in dose-response had high values. It is filed as functional. Particulars: 30 µM.

Assay [10] addresses T4, Tyrosyl-tRNA synthetase, putative (Trypanosoma cruzi (strain CL Brener)). Nature of the assay: Trypanosoma cruzi tyrosyl tRNA synthetase (TcYRS) SOP. Particulars: 30 µM. Type of assay: functional.
Assay [11] addresses Chromo domain-containing protein 1 (Saccharomyces cerevisiae (strain ATCC 204508 / S288c) (Baker's yeast)) (UniProt P32657). Nature of the assay: ScCHD-1 Enzyme Inhibition Assay. Also: in the data most compounds retested in dose-response had high values. Type of assay: functional. The note with it: 30 µM.

Sequence of Protein translocase subunit SecA (Escherichia coli (strain K12)) (P10408 whole entry): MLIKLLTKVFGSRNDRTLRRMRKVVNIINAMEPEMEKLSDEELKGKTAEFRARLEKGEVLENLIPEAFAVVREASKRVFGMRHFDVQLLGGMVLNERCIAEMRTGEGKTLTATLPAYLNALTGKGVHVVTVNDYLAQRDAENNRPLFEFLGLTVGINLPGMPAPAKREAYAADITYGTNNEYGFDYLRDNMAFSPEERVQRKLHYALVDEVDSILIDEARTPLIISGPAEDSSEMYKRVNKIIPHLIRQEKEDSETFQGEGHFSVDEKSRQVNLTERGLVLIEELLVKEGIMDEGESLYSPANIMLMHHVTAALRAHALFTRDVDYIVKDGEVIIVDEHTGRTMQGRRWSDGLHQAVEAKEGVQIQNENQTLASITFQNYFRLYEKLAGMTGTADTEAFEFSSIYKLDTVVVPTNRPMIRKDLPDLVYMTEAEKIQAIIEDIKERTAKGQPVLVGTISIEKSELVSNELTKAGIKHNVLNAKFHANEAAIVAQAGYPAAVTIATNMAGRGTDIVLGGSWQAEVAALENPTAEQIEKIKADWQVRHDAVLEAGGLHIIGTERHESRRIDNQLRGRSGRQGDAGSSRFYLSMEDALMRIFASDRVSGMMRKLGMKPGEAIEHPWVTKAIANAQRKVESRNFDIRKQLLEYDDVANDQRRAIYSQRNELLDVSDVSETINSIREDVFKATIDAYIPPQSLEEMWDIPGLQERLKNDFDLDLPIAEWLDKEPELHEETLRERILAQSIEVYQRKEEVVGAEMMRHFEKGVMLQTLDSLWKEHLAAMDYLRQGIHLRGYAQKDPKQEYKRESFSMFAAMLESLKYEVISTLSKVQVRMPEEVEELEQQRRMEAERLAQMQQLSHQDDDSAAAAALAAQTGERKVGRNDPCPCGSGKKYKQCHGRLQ
Sequence of Chromo domain-containing protein 1 (Saccharomyces cerevisiae (strain ATCC 204508 / S288c) (Baker's yeast)) (P32657 whole entry, the tested form may be a part): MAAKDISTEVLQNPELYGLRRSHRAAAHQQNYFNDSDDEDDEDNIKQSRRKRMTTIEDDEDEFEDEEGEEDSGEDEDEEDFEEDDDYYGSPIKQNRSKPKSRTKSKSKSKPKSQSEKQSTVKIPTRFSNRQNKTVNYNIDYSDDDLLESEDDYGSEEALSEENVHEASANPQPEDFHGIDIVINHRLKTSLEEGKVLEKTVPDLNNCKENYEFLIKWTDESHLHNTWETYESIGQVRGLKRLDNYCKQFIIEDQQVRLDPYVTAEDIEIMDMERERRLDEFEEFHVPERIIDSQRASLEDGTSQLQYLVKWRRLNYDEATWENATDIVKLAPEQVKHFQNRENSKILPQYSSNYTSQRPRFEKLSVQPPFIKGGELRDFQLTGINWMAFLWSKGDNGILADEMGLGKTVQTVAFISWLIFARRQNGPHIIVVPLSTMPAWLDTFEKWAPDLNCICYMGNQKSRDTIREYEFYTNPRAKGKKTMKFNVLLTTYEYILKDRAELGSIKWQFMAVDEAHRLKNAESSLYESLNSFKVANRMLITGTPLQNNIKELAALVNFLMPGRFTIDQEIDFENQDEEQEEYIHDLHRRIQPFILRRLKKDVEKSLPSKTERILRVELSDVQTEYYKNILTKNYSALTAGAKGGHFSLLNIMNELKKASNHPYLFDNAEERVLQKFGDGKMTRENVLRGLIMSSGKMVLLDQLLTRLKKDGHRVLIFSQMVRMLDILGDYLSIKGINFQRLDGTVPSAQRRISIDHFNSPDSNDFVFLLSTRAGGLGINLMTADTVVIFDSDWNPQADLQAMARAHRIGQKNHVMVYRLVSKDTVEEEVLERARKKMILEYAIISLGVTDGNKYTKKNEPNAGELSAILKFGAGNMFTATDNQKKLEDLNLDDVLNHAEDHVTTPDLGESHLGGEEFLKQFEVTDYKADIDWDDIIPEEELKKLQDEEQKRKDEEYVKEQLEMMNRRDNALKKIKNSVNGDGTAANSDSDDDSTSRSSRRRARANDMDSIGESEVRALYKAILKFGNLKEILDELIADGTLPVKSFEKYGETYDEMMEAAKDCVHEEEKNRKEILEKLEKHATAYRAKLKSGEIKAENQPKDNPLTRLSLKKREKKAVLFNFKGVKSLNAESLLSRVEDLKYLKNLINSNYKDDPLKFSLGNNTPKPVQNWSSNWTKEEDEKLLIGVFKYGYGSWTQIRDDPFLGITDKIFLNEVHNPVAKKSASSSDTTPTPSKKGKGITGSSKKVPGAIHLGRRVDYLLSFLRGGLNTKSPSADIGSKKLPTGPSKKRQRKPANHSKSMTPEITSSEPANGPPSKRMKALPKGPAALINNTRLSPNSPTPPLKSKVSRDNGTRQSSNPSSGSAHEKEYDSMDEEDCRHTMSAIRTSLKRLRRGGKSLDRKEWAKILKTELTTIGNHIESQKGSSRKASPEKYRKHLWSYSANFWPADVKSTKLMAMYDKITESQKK
Sequence of Sialic acid-binding Ig-like lectin 9 (Homo sapiens) (Q9Y336 whole entry): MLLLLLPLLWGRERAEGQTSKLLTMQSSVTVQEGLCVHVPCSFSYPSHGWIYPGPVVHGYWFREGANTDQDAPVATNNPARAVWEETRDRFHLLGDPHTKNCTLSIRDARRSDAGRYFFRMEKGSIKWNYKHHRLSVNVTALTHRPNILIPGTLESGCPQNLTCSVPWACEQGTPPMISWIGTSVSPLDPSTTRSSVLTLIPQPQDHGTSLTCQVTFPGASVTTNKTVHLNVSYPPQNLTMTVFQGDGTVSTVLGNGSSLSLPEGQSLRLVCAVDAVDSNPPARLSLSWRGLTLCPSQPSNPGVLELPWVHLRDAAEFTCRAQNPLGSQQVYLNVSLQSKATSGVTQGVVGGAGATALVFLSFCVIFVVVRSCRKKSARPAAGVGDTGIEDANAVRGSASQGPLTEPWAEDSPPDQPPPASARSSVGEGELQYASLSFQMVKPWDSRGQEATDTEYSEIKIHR

Consider `CC(=O)NCC(=O)N1CCn2cc(CN3CCN(C)CC3)nc2C1`, for which the Percent Effect was -4.28% in [1]; 10.4% in assay [2]; -0.0716% in assay [3]; 14.9% in assay [4]; 7.57% in [5]; -1.38% in assay [6]. Moreover, the Percent Effect is 6.16% in assay [7]; 9.49% in assay [8]; 8.6% in [9]; 16.1% in [10]; -0.16% in assay [11].
On to `O=S(=O)(Cc1ccccc1)NCc1ccco1`, for which the Percent Effect in [1] is -2.2%; in [2], -1.39%; in [3] it was 13.3%; in assay [4], 0.175%; in assay [5], 0.68%; in assay [6], 0%. In addition, the Percent Effect is -1.4% in [7]; 6.12% in assay [8]; 3.16% in assay [9]; 2.56% in [10]; 0.387% in assay [11].
For the molecule `COCCC(=O)N1CCC(c2noc3nc(C)cc(C(F)(F)F)c23)CC1`, the Percent Effect in assay [1] was -0.633%; in [2] it was 6.76%; in [3] it was 7.83%; in [4], 4.3%; in assay [5], -6.13%; in assay [6], -2.55%. The Percent Effect was 13.1% in assay [7]; 8.05% in assay [8]; 2.15% in assay [9]; 6.49% in assay [10]; 9.94% in [11].
As for `CCc1nc(CN2CCCC(NCc3ncc(C(C)(C)C)o3)C2)no1` (stereo unspecified), the Percent Effect in assay [1] is -1.05%; in assay [2], 18.2%; in assay [3], 2.6%; in assay [4] it was -6.25%; in assay [5] it was 1.27%; in [6], 1.05%. Further, the Percent Effect is 22.6% in assay [7]; -1.65% in assay [8]; 12.4% in assay [9]; 35.3% in [10]; -24.7% in assay [11].
`CCOc1ccc(CNCCCn2ccnc2)cc1Br`: the Percent Effect in [1] was -0.283%; in [2], 12%; in [3], -3.14%; in [4], 3.52%; in assay [5], -3.34%; in [6] it was -6.51%. In addition, the Percent Effect was 12.8% in assay [7]; 9.57% in [8]; 6.35% in assay [9]; 10.3% in assay [10]; -10.4% in assay [11].
Take `c1cnnc(N2CCCC2CNCc2nc3ccccc3o2)c1` (stereo unspecified): the Percent Effect in assay [1] was -0.208%; in assay [2], 2.74%; in [3], -3.71%; in [4] it was 10.3%; in [5], 0%; in assay [6], -3.19%. The Percent Effect in [7] is 21%; in assay [8] it was -2.37%; in assay [9] it was 15.6%; in [10], 25.9%; in [11] it was -2.93%.
For the molecule `c1cnc2c(c1)cc([C@H]1CCCO1)n2CCN1CCCCC1`, the Percent Effect in assay [1] is 4.1%; in assay [2] it was 9.46%; in assay [3], 12%; in assay [4], -7.44%; in assay [5], -7.91%; in [6], -0.232%. In addition, the Percent Effect is 9.52% in assay [7]; 7.5% in [8]; 2.15% in [9]; 3.9% in assay [10]; -12.4% in assay [11].
For the molecule `CCO[C@@H]1CO[C@@]2(CCCN(C(=O)COc3ccccc3OC)C2)C1`, the Percent Effect in assay [1] is 2.9%; in assay [2], 18.2%; in assay [3], 3.83%; in [4] it was -2.8%; in assay [5] it was 0.888%; in [6], 8.39%. Further, the Percent Effect in assay [7] was 8.7%; in [8], 25.1%; in assay [9], 6.35%; in assay [10], 16.7%; in assay [11], -9.93%.
On to `COc1cc(CNCCc2nc(C)cs2)cc2c1OCCO2`, for which the Percent Effect in assay [1] was -2.37%; in [2], 5.26%; in [3], 1.5%; in assay [4] it was 15.7%; in [5], -1.13%; in [6] it was -3.06%. The Percent Effect was 12.5% in [7]; 10.1% in assay [8]; 4.41% in assay [9]; 12.2% in [10]; -7.14% in assay [11].
`CC(=O)N1CCN(CC2CCOc3ccccc3C2)CC1` (stereo unspecified): the Percent Effect in [1] is -5.96%; in [2] it was -1.39%; in assay [3], -8.25%; in assay [4], 5.04%; in assay [5], -5.34%; in assay [6] it was 0.883%. Further, the Percent Effect is 14.6% in [7]; -1.92% in [8]; 1.05% in assay [9]; -7.69% in assay [10]; -1.42% in assay [11].
In the case of `Cc1ccc(CN2CC[C@H]3OCC[C@@H](C(=O)NC4CC4)[C@@H]3C2)o1`, the Percent Effect was -6.72% in assay [1]; 5.41% in assay [2]; -20.2% in assay [3]; -9.85% in assay [4]; -4.01% in assay [5]; 1.59% in [6]. Besides, the Percent Effect is 7.75% in assay [7]; 11.3% in assay [8]; -1.08% in assay [9]; -2.56% in assay [10]; -0.126% in assay [11].

(Values after ChEMBL document CHEMBL3988442, “University of Dundee, Small-Polar-MMV Screening Library” (2021).)
